Inhibition data for 24 compounds are collected here from PubChem BioAssay AID362 (NMMLSC, 2006).

Each structure is given as a SMILES string. In all, about 4,300 compounds went through this assay and about 60 (1%) were called active. This is one part of a sample in which actives are shown more often than they occur. Values without a mark were called inactive.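 How the source made its calls: active means inhibition of labelled peptide binding to the formyl peptide receptor of at least 65%; inactive means the rest.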

The target of this experiment is fMet-Leu-Phe receptor (Homo sapiens) (UniProt P21462). The experiment in a line: FPR binders displacing fluorescent formyl peptide, primary screen, U937-FPR cells, fMLFK-FITC, flow cytometry (AID 362).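 On Inhibition: plate controls were buffer control wells for no effect and unlabeled fMLFF blocking peptide for full effect; higher means less cell fluorescence so more probe displaced.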 Conditions: fMLFK-FITC displacement; hits give high values, concentration not given here. A general note: A flow cytometer gives signals particle by particle.
Sequence of fMet-Leu-Phe receptor (Homo sapiens) (P21462 whole entry, looked up): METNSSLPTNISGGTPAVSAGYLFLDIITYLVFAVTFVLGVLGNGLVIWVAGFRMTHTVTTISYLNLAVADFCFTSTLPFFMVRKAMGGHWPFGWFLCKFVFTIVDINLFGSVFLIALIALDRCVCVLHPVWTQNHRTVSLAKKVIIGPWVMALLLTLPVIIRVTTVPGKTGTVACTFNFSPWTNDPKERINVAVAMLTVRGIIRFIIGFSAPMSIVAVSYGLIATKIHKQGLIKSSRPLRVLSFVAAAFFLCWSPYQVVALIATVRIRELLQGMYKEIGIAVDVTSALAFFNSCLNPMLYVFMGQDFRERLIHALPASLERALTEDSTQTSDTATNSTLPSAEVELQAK
For `CC1(C)CC(=O)C2=C(C1)OC(N)=C(C#N)C2(C)C`, the inhibition result is “inactive”.
In the case of `CCCCCCc1cc2c3c(c(=O)oc2cc1OCC(=O)O)CCCC3` it was 47.7%.
Turning to `COC(=O)c1c(-c2ccc(F)cc2)csc1NC(=O)C1CCCCC1C(=O)O` (centres undefined), the inhibition is 72.4% (active).
In the case of `CCOc1ccc2c(=O)c(Oc3ccccc3)c(C(F)(F)F)oc2c1` it was “inactive”; in that of `COc1ccc2nc(NC(=O)C(NS(=O)(=O)c3ccc4c(c3)CCN4C(C)=O)C(C)C)sc2c1` (centres undefined), “inactive”.
In the case of `CCN(C(=O)c1ccc(F)cc1)c1ccc(C(O)(C(=O)OC)C(F)(F)F)cc1` (centres undefined) it was “inactive”; in that of `CCOC(=O)c1c(NC(=O)C2CCCCC2C(=O)O)sc(C)c1-c1ccc(Cl)cc1` (centres undefined), 77.1% (active).
Under `COc1cc2c(C(=O)NCCc3ccc(Cl)cc3)cn(CC(C)C)c(=O)c2cc1OC` stands “inactive”; under `O=S(=O)(c1ccc(-c2csc(=Nc3cccc4ccccc34)n2CCCCO)cc1)N1CCCCC1`, “inactive”; under `CCOc1cc(C2C3=C(CC(C)(C)CC3=O)OC3=C2C(=O)CC(C)(C)C3)ccc1OC(=O)c1cccc(C)c1`, “inactive”.
As for `COc1ccc(/C=C2/CCCC3=C2OC(N)=C(C#N)C3c2ccc(OC)c(OC)c2)cc1OC` (centres undefined), the inhibition result was “inactive”.
Under `O=C(CSc1c2c(nc3ccccc13)CCCC2)Nc1ccc2c(c1)OCCO2` stands “inactive”; under `COc1ccc(OC)c(C2/C(=C(/O)c3ccc(C)cc3)C(=O)C(=O)N2CC(C)C)c1` (centres undefined), 86.7% (active).
As to `CCOc1ccc(C2C(C(=O)OC(C)C)=C(C)NC3=C2C(=O)C(C(=O)OC)C(C)C3)cc1` (centres undefined), the inhibition is 13.6%.
In the case of `COC(=O)CC/C(O)=C1\C(=O)CC(C)(C)CC1=NCCc1ccc(OC)c(OC)c1` it was 3.2%; in that of `COc1ccc2c(=O)c(-c3ccccc3OC)c(C(F)(F)F)oc2c1`, “inactive”.
Under `CC1CC(C)CN(C(=O)c2cn(C3CCCC3)c(=O)c3c2c2ccccc2n3C)C1` (centres undefined) stands “inactive”; under `CC(=O)Oc1ccc2c(=O)c(Oc3cc(C)cc(C)c3)c(C(F)(F)F)oc2c1`, 9.4%; under `COC(=O)c1c(-c2ccccc2)csc1NC(=O)C1CCCCC1C(=O)O` (centres undefined), “inactive”.
`CC1(C)CC(=O)C(C(c2cccc([N+](=O)[O-])c2)C2C(=O)CC(C)(C)CC2=O)C(=O)C1`: the inhibition was 78.4% (active).
Take `CCOC(=O)c1c(NC(=O)C2CCCCC2C(=O)O)sc(C)c1-c1ccc(C(C)(C)C)cc1` (centres undefined): the inhibition was 29.4%.
For `O=c1c(Oc2ccccc2)c(C(F)(F)F)oc2cc(O)ccc12`, the inhibition is 46.2%.
On to `CCCCc1cc(=O)oc2cc(OCC(=O)OCC)c(Cl)cc12`, for which the inhibition result is “inactive”.
In the case of `COC(=O)c1c(-c2ccc(C)c(C)c2)csc1NC(=O)C1CCCCC1C(=O)O` (centres undefined) it was 22.4%.

The term inhibition denotes the drop in the measured response relative to a control, in per cent.
